Potency data for 1 molecule are collected here from PubChem BioAssay AID2017 (National Center for Advancing Translational Sciences (NCATS), 2009).

Results filed as inconclusive are left out. Calls of active or inactive are those of the source. Calls come from the whole dose curve; as a rule, active = well fitted curve in the direction sought with a large enough effect; inconclusive = small, poorly fitted or top-dose-only effect, or another doubt; inactive = no such curve, though single readings can be large or run the other way.

The target of this assay is 4-diphosphocytidyl-2-C-methyl-D-erythritol kinase, chloroplastic (Arabidopsis thaliana) (UniProt O81014). The experiment in a line: Confirmatory Assay for Inhibitors of Human Galactokinase (GALK): CDP-Me assay counterscreen. The following applies: ATP depletion, Kinase-Glo luminescence. The text has this: NIH Molecular Libraries Probe Production Centers Network [MLPCN] NIH Chemical Genomics Center [NCGC] MLPCN Grant: R03 MH085689-01 Assay Submitter (PI): Kent Lai (University of Utah School of Medicine, 50 N Mario Capecchi Drive, Salt Lake City, UT 84132) NCGC Assay Overview The GHMP kinase family is a unique class of important enzymes that plays an essential role in many metabolic processes. It contains more than 170 protein members among which are the galactokinase (GALK) and the CMK enzymes. GALK plays a crucial role in galactose processing and is a potential therapeutic target for Classic Galactosemia (OMIM: 230400). CMK is involved for the non-mevalonate synthesis of isoprenoids precursors and natural products like sterols or ubiquinones which are important to many biological functions. […]
Sequence of 4-diphosphocytidyl-2-C-methyl-D-erythritol kinase, chloroplastic (Arabidopsis thaliana) (O81014 whole entry, looked up): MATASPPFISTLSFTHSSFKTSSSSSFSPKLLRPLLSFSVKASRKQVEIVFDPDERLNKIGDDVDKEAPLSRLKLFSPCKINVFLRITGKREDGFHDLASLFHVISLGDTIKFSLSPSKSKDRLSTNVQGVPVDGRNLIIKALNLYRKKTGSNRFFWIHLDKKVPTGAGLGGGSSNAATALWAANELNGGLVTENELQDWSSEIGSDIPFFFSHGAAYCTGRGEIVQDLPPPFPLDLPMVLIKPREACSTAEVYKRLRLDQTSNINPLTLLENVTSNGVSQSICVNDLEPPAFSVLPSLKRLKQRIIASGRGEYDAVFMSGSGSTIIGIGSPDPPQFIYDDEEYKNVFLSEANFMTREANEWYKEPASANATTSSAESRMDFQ
NCGC Assay Protocol Summary: Three uL/well of substrate solution (15 uM ATP, 30 uM CDP-ME, 20 mM HEPES pH8.0, 5 mM MgCl2, 40 mM KCl, 1 mM DTT, 0.01% BSA final concentration) was dispensed into 1536-well, assay plates (Greiner, solid white medium-binding plates) with Aurora Discovery BioRAPTR Flying Reagent Dispenser (FRD; Beckton-Dickenson). […] After 1 min, luminescence was detected with the ViewLux plate reader (Perkin Elmer, Waltham, MA) using a 1 sec exposure time and 2x binning settings.
A general note: A counterscreen serves to expose hits that act by an unwanted route or on another target.

Take `COc1cc(/C=C2\C(=N)N3N=C(S(=O)(=O)CC(C)C)SC3=NC2=O)ccc1OC(=O)c1ccco1`: the Potency was 29.8 µM (active).
